Measurements: PubChem BioAssay (NCATS)
Values joined by “and” are separate entries in the source; they are usually repeats but may differ in a detail not shown here. Equal entries are not always repeated. Records with an inconclusive call do not appear. Active and inactive are the calls of the source. Unless noted, the call rests on the fitted dose curve; in most records, active means well fitted curve in the direction sought with a large enough effect; inconclusive means small, poorly fitted or top-dose-only effect, or another doubt; inactive means no such curve, though single readings can be large; an effect the other way counts as inactive or inconclusive.

Assays:
PA-1 = assay: Primary qHTS to identify gynecologic anti-cancer compounds using libraries of approved drugs and bioactive compounds (AID 1345084); settings: Gynecologic cancer cell panel viability, ATPlite luminescence, 48 h; series mostly up to 57.5 µM; further: nearly all actives have a fitted effect of over 55% in size; further: potency means the concentration at half of the fitted maximal effect
How it was run: (§1)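 Five-concentration response, 48 h; readout is ATP-driven luciferase luminescence.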

Tov-21-G = assay: as above; settings: Gynecologic cancer cell panel viability, ATPlite luminescence, 48 h; series mostly up to 57.5 µM
How it was run: as §1

Tov112D = assay: as above; settings: Gynecologic cancer cell panel viability, ATPlite luminescence, 48 h; series mostly up to 57.5 µM
How it was run: as §1

SKOV3 = assay: as above; settings: Gynecologic cancer cell panel viability, ATPlite luminescence, 48 h; series mostly up to 57.5 µM
How it was run: as §1

[1] = Drug repurposing screens with cells derived from glioblastoma tumor samples (AID 1345199); settings: GBM patient neurospheres viability, ATP luminescence, 48 h; further: nearly all actives have a fitted effect of over 40% in size; further: potency means the concentration at half of the fitted maximal effect; on activity, negative = cell killing: on the % scale 0 is the no-effect control and ±100 the full control effect
How it was run: (§2)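 Primary testing used CD133+ neurospheres from four GBM patients, seven concentrations, 48 h exposure and ATP-based viability; confirmation added three slower-growing patient lines.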

astro = assay: as above; settings: viability, ATP luminescence, 48 h; series mostly up to 45.9 µM
How it was run: as §2

[2] = target: Nuclear receptor subfamily 1 group I member 2 (Rattus norvegicus) (UniProt Q9R1A7); assay: qHTS assay for small molecule activators of the rat pregnane X receptor (rPXR) signaling pathway (AID 651751; call rule not given here; further: 0% is about no effect); settings: rPXR reporter cells, luciferase (One-Glo), 24 h
Chain of Nuclear receptor subfamily 1 group I member 2 (Rattus norvegicus) (Q9R1A7 whole entry, looked up): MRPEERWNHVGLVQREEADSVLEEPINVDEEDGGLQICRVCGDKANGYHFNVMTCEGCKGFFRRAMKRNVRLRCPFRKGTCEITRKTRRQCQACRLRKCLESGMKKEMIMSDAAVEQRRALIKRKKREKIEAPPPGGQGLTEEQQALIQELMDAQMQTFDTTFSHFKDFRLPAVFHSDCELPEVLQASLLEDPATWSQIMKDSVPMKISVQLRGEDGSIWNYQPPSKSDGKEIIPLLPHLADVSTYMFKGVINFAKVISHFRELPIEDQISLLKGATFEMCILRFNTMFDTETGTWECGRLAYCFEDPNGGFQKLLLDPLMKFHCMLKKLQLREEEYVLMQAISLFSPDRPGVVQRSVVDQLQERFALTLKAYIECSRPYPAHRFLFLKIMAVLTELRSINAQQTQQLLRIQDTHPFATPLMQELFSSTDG

[3] = qHTS assay for small molecule activators of the human pregnane X receptor (PXR) signaling pathway (AID 720659; call rule not given here; further: 0% is about no effect); settings: DPX-2 HepG2 CYP3A4-luciferase, 24 h; series mostly up to 92.3 µM
[4] = at 45.9 µM (top of the series), tumour line B
[5] = at 45.9 µM (top of the series), tumour line D
[6] = at 46 µM (top of the series), tumour line A
[7] = at 21.2 µM (top of the series), tumour line B
[8] = at 21.2 µM (top of the series), tumour line D

C1CN2CCC1CC2
inactive: Potency (PA-1) | Potency (Tov-21-G) | Potency (Tov112D)

O=c1n(Cl)c(=O)n(Cl)c(=O)n1Cl
inactive: Potency (PA-1) | Potency (SKOV3) | Potency (Tov-21-G) | Potency (Tov112D) | activity, negative = cell killing [1, 4] -0.787% | activity, negative = cell killing [1, 5] 7.38% | Potency (astro) | max response [2] -5.15% | outcome [3]

COc1cc(N)c(Cl)cc1C(=O)NC1CN2CCC1CC2 (centres undefined)
inactive: Potency (PA-1) | Potency (SKOV3) | Potency (Tov-21-G) | Potency (Tov112D) | activity, negative = cell killing [1, 4] -1.32% | activity, negative = cell killing [1, 5] 1.82% | Potency (astro)

O=C(N[C@H]1N=C(c2ccccc2F)c2cccc3c2N(CC3)C1=O)c1cc2ccccc2[nH]1
inactive: Potency (PA-1) | Potency (Tov-21-G) | Potency (Tov112D) | activity, negative = cell killing [1, 4] 9.35%

C[C@@H]1CC[C@H]2[C@@H](C)C(=O)O[C@@H]3O[C@@]4(C)CC[C@@H]1[C@]32OO4
inactive: Potency (PA-1) | Potency (SKOV3) | Potency (Tov-21-G) | Potency (Tov112D) | activity, negative = cell killing [1, 4] -29.6% | Potency (astro)

C[N+](C)(C)CCOC(=O)C(O)(c1ccccc1)c1ccccc1
inactive: Potency (PA-1) | Potency (SKOV3) | Potency (Tov-21-G) | Potency (Tov112D) | activity, negative = cell killing [1, 4] -4.79% | activity, negative = cell killing [1, 5] -23.3% | Potency (astro)

Oc1c(Br)cc(Br)cc1Br
inactive: Potency (PA-1) | Potency (SKOV3) | Potency (Tov-21-G) | Potency (Tov112D) | activity, negative = cell killing [1, 4] -7.26% | activity, negative = cell killing [1, 5] 14.2% | activity, negative = cell killing [1, 6] -28% | max response [2] 8.69% and -3.29%

CCC(=O)O[C@H]1CC[C@H]2[C@@H]3CCC4=CC(=O)CC[C@]4(C)[C@H]3CC[C@]12C
inactive: Potency (SKOV3) | Potency (Tov-21-G) | Potency (Tov112D) | activity, negative = cell killing [1, 7] -4.44% | activity, negative = cell killing [1, 8] -24.6% | Potency (astro) | outcome [3]
active: Potency (PA-1) 15.8 µM | Potency ([1]; tumour line A) 14.1 µM

CCC1(c2cccc(O)c2)CCCCN(C)C1 (centres undefined)
inactive: Potency (PA-1) | Potency (SKOV3) | Potency (Tov-21-G) | Potency (Tov112D) | activity, negative = cell killing [1, 7] -5.3% | activity, negative = cell killing [1, 8] -23.7% | Potency (astro)

CN(C)CCc1c[nH]c2cccc(O)c12
inactive: Potency (PA-1) | Potency (Tov-21-G) | Potency (Tov112D) | activity, negative = cell killing ([1]; at 91.6 µM (top of the series), tumour line B) -8.47% | activity, negative = cell killing ([1]; at 91.6 µM (top of the series), tumour line D) -23.4%

CCCOC(=O)Cc1ccc(OCC(=O)N(CC)CC)c(OC)c1
inactive: Potency (PA-1) | Potency (Tov-21-G) | Potency (Tov112D) | activity, negative = cell killing [1, 4] -0.689% | activity, negative = cell killing [1, 5] -1.94% | activity, negative = cell killing [1, 6] -27.4% | Potency (astro)

CCOC(=O)c1ncn2c1CN(C)C(=O)c1c(I)cccc1-2
inactive: Potency (PA-1) | Potency (Tov-21-G) | Potency (Tov112D)

CC#C[C@]1(O)CC[C@H]2[C@@H]3C[C@H](C)C4=CC(=O)CC[C@]4(C)[C@H]3CC[C@@]21C
inactive: Potency (Tov-21-G) | Potency (Tov112D)
active: Potency (PA-1) 25.1 µM

COc1ccc(CN2CCNCC2)c(OC)c1OC
inactive: Potency (PA-1) | Potency (SKOV3) | Potency (Tov-21-G) | Potency (Tov112D) | activity, negative = cell killing [1, 7] -2.66% | activity, negative = cell killing [1, 8] -1.27% | Potency (astro)

COP(=O)(OC)C(O)C(Cl)(Cl)Cl (centres undefined)
inactive: Potency (PA-1) | Potency (SKOV3) | Potency (Tov-21-G) | Potency (Tov112D) | activity, negative = cell killing [1, 4] -5.86% | activity, negative = cell killing [1, 5] -9.43% | activity, negative = cell killing [1, 6] -20.1% | max response [2] 3.3%

COP(=S)(OC)Oc1ccc(Sc2ccc(OP(=S)(OC)OC)cc2)cc1
inactive: Potency (PA-1) | Potency (SKOV3) | Potency (Tov-21-G) | Potency (Tov112D) | max response [2] 1.29% | outcome [3]

c1cc2c(c(N3CCNCC3)c1)OCCO2
inactive: Potency (PA-1) | Potency (SKOV3) | Potency (Tov-21-G) | Potency (Tov112D) | activity, negative = cell killing [1, 4] -7.8% | activity, negative = cell killing [1, 5] -0.968% | Potency (astro)

CCOP(=S)(OCC)O/N=C(\C#N)c1ccccc1
inactive: Potency (PA-1) | Potency (SKOV3) | Potency (Tov-21-G) | Potency (Tov112D) | activity, negative = cell killing [1, 4] 9.02% | activity, negative = cell killing [1, 5] -6.28% | Potency (astro) | max response [2] -0.568%

CC1Sc2c(C(=O)O)c(=O)c3cc(F)c(N4CCNCC4)cc3n21 (centres undefined)
inactive: Potency (PA-1) | Potency (Tov-21-G) | Potency (Tov112D)

CN(C)CCc1c[nH]c2ccccc12
inactive: Potency (PA-1) | Potency (SKOV3) | Potency (Tov-21-G) | Potency (Tov112D) | activity, negative = cell killing ([1]; at 108 µM (top of the series), tumour line B) -3.73% | activity, negative = cell killing ([1]; at 108 µM (top of the series), tumour line D) -2.02% | Potency (astro)

C=CC[C@]1(O)CC[C@H]2[C@@H]3CCC4=CC(=O)CCC4=C3C=C[C@@]21C
inactive: Potency (PA-1) | Potency (Tov-21-G) | Potency (Tov112D) | activity, negative = cell killing [1, 4] -12.5%
active: Potency ([1]; tumour line A) 17.8 µM
